Screening results from PubChem BioAssay.
Shown are actives, neighbours in structure and some others; about 3.8% of the full set was active somewhere.
KAT2A inh = GCN5L2 (KAT2A) acetyltransferase inhibition | Q92830 | GCN5L2 HAT assay, ThioGlo1 CoA-SH fluorescence | Potency, µM (highest dose often 58.9 µM), actives largely listed as inhibitors | 390,000 tested, 0.21% active | AID 504327
Target sequence (Q92830 whole entry, looked up): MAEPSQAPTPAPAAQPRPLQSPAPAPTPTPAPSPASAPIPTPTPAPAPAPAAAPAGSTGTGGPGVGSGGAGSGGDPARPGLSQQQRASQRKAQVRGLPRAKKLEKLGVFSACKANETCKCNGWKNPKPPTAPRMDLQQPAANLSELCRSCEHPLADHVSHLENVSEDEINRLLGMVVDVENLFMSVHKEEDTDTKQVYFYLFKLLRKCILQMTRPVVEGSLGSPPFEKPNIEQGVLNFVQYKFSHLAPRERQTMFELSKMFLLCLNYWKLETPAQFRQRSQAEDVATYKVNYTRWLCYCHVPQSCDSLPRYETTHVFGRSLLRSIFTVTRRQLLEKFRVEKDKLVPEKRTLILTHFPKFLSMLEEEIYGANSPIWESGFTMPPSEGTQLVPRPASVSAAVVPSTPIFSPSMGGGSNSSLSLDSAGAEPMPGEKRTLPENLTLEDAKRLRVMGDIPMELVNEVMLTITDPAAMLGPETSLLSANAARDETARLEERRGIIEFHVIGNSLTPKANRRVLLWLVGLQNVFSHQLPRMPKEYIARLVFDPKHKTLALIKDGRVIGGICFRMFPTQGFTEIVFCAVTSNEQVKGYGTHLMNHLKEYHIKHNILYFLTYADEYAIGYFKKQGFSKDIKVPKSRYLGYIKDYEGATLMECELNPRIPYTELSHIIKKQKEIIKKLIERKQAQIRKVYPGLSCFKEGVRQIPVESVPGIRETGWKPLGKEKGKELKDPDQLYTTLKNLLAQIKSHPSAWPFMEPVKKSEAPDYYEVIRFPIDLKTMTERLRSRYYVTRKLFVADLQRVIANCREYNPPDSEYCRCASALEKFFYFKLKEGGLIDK
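GCN5L2 (20 nM) in 50mM HEPES pH 7.5, 0.1mM EDTA, 0.01% Tween-20 preincubated 15 min with compounds at room temperature. Reaction started with H3(1-25) 75uM, acetyl-CoA 70uM, ThioGlo1 50uM; CoA-thiol fluorescence (Ex340/Em540) read at 0 and 20 min.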
GLS inhibitor = glutaminase GLS (human) inhibition; O94925; GLS enzymatic activity, qHTS titration; Potency, µM (series often up to 45.5 µM), hits mostly inhibitors; 410,000 tested, 0.21% active
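hKGA in 45 mM KH2PO4 (pH 8.2), 0.02% Tween-20 with compound, then 1mM L-Glutamine (stock as added) plus glutamate oxidase/HRP/Amplex red coupling mix. Fluorescence read initially and after 30 min at RT; signal change reflects glutamate formation.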
Sfp PPTase inh = blocks B. subtilis Sfp PPTase activity. Q9F4F7. Biochemical Sfp PPTase activity, qHTS. Potency, µM, most hits filed as inhibitors. 310,000 tested, 3.5% active. AID 1490;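 note: the enzyme is Sfp with the accession as filed and its product quenches rhodamine fluorescence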
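After 15 min at room temperature with compound, 15 nM Sfp received 5 uM rhodamine-CoA plus 12.5 uM BHQ-2-ybbR (50 mM Hepes pH 7.6, 10 mM MgCl2). Rate came from the fluorescence difference over 30 min, ex 525/em 598 nm.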
rTrxR1 inhibitor = blocks rat thioredoxin reductase 1 | AID 588453 | O89049 | Potency, µM (series often up to 114 µM), usual class: inhibitors | 390,000 tested, 1% active | recombinant rTrxR1, NADPH fluorescence consumption, selenite substrate; note: nearly all actives have a fitted effect of over 65% in size
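Rat TrxR1 (90 nM in the dispensed reagent) was pre-reduced with 400 uM NADPH for 5 min at room temperature, then incubated with compound for 15 min. After 400 uM selenite was added, NADPH fluorescence (Ex 340/Em 450 nm) was followed for 8 min.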
VDR inh = inhibitors of human vitamin D receptor; Potency, µM, most hits filed as inhibitors; AID 504847; VDR-SRC2-3 peptide fluorescence polarization, 2 h; 400,000 tested, 0.93% active; P11473
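After 23 nl compound addition and a short centrifugation, plates sat for 2 hours at ambient temperature; polarization of fluorescence then indicated loss of VDR binding to peptide SRC2-3.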
TrxR1 substrate = substrates of rat thioredoxin reductase 1; purified TrxR1 substrate turnover, NADPH consumption readout; AID 588456; 390,000 tested, 0.01% active; Potency, µM (top dose mostly 114 µM); note: nearly all actives have a fitted effect of over 50% in size
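Rat TrxR1, dispensed at 90 nM, was prereduced with 400 uM NADPH (final) for 5 min at ~22 deg C, then incubated with compound 15 min before 400 uM selenite. A first-read NADPH fluorescence drop versus no-compound background flagged substrates.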
A number is an active result; – = inactive; ? = inconclusive; · = no result shown; ! = not confirmed by another sample; [ ] = another dose, or the depositor's remark. Calls come from the whole dose curve; as a rule, active = well fitted curve in the direction sought with a large enough effect; inconclusive = small, poorly fitted or top-dose-only effect, or another doubt; inactive = no such curve, though single readings can be large; an effect the other way counts as inactive or inconclusive.

SMILES	KAT2A inh	GLS inhibitor	Sfp PPTase inh	rTrxR1 inhibitor	VDR inh	TrxR1 substrate
Cc1cc(=O)[nH]c(N/N=C/c2cccc(Br)c2)n1	–	–	?	–	–	–
CN(Cc1ccco1)c1ccnc(-c2cccnc2)n1	–	·	–	·	45µM	·
CN(C)S(=O)(=O)N1CCC(c2ccc(F)cc2)C(COc2ccc3c(c2)OCO3)C1 (stereo not drawn)	–	–	–	–	–	–
COc1ccc(NC(=S)NC(=O)c2cccnc2)cc1	–	–	–	?	–	–
Cc1ccc(OCCCCn2cnc3ccccc32)c(C)c1	–	·	50µM	–	–	–
COC(=O)c1ccc(NC(=S)NNC(=O)CC(C)C)cc1	–	–	45µM	?	–	–
Cc1ccc(Sc2c(O)c3ccccc3n(C)c2=O)cc1	–	–	–	–	–	–
COc1ccc(OC)c(CNC(=O)CCCn2ccc3cc(S(=O)(=O)N4CCCC4)ccc32)c1	–	–	–	–	–	–
Cc1nc([N+](=O)[O-])c(Br)n1CC(=O)c1ccc(Br)cc1	–	–	–	11µM	?	–
O=C(N/N=C/c1cccnc1)c1ccc([N+](=O)[O-])cc1Cl	–	–	–	–	–	–
COc1ccc(OC)c(NC(=O)c2nc(S(=O)(=O)Cc3ccc(F)cc3)ncc2Cl)c1	–	–	·	0.71µM	?	–
Cc1cc(=O)c2c(o1)C(=O)c1occc1C2=O	·	–	·	31.6µM	?	–
Cc1ccccc1NC(=O)c1cc(-c2ccco2)nc2ccccc12	·	–	·	–	–	–
CN1CCC(=NNC(=O)C(=O)Nc2ccc(F)cc2)CC1	–	–	–	–	–	–
Cc1ccc2oc(=O)c(/C=C(\O)CC(C)C)nc2c1	–	?	–	–	–	–
Cc1ccc(-c2c[n+](CC(=O)Nc3cc(=O)n(C)c(=O)n3C)c3n2CCC3)cc1	–	–	–	–	–	–
Cc1cc(C)c(COc2ccc(/C=N/n3c(C)n[nH]c3=S)cc2)c(C)c1	–	–	50.1µM	–	–	–
CCC(CC)c1nnc(NC(=O)C2CC(=O)N(C3CCCC3)C2)s1 (stereo not drawn)	–	–	50µM	–	–	–
CC(C)(C)c1ccc(S(=O)(=O)NC(=O)C2(C)CCN2C(=O)Cc2ccc(Cl)cc2Cl)cc1 (stereo not drawn)	·	–	·	·	·	·
CCCCn1c(N)c(N(CC(C)C)C(=O)C2CC(=O)N(CCc3ccccc3)C2)c(=O)[nH]c1=O (stereo not drawn)	–	–	–	–	–	–
COc1ccc(C(C[N+](=O)[O-])c2c(-c3ccccc3)cc3ccccn23)cc1OC (stereo not drawn)	·	–	–	16µM	–	–
Nc1nc(=S)c2ncn(C3OC(CO)C(O)C3O)c2[nH]1 (stereo not drawn)	?	–	6.3µM	–	71µM	–
Cc1ccc(NC(=S)/C(=C(\[O-])c2ccc(F)cc2)[n+]2ccccc2)cc1	–	–	45µM	–	–	–
COCCNC(=S)N/N=C(\C)CCc1ccc2c(c1)OCO2	–	–	40µM	–	–	–
Cn1nnc(NC(=S)NC(=O)c2cccs2)n1	–	–	–	?	–	–
SMILES	KAT2A inh	GLS inhibitor	Sfp PPTase inh	rTrxR1 inhibitor	VDR inh	TrxR1 substrate
Cc1cccnc1NCC(O)COc1ccccc1 (stereo not drawn)	–	–	–	–	–	–
CN(Cc1ccco1)c1ncncc1-c1cccc(NS(C)(=O)=O)c1	–	·	–	·	?	·
CSc1nc(N2CCN(CCO)CC2)c2sc3nc(-c4ccco4)c4c(c3c2n1)CCC4	–	·	–	·	·	·
COc1ccc2c(c1)CCc1sc(NC(=O)c3ccc(Cl)cc3)nc1-2	–	–	·	–	–	–
CCCCCCCCOC(=O)c1c(CSC(=N)N)n(C)c2cc(Br)c(OC(C)=O)cc12	–	–	39.8µM	–	–	–
CN(CCC#N)C(=O)c1cc2c(s1)-c1ccccc1SC2	–	–	–	–	–	–
Cc1nn(C(C)C(=O)NC2C(=O)N3C(C(=O)O)=C(CSc4nnnn4C)CSC23)cc1Cl (stereo not drawn)	–	–	79.4µM	?	–	–
O=C1/C(=C\c2ccccc2)CN(C(=O)CCN2CCCCC2)C/C1=C/c1ccccc1	·	–	·	5µM	32µM	–
CCOC(=O)c1noc2nc(C)n(CC(=O)Nc3ccccc3F)c(=O)c12	–	–	·	–	–	–
CCOC(=O)c1c(-c2ccccc2)oc2ccc(NS(=O)(=O)c3ccccc3)cc12	–	–	·	–	–	–
Cc1ccc(/C=C/C(=O)N2CCN(S(=O)(=O)c3cccs3)CC2)o1	–	–	14µM	?	–	–
Cc1ccc(C)c(N(C(=O)c2snc(C(N)=O)c2N)C(C(=O)NCC2CCCO2)c2cccs2)c1 (stereo not drawn)	–	–	–	–	79µM	–
NC(=O)Cc1nc2scc(-c3ccccc3)c2c(=O)[nH]1	–	–	79µM	–	–	–
Cc1ccc(C(CC(=O)N2CCOCC2)c2ccco2)cc1 (stereo not drawn)	–	–	–	45µM	–	–
COc1cc(C2CC(=O)Oc3ccc(O)cc32)cc(OC)c1OC (stereo not drawn)	–	·	50.1µM	·	–	·
Cc1oc(C(=O)O)cc1CSCc1cc(C(=O)O)c(C)o1	–	?	20µM	–	–	–
CC(=O)NCCc1cnc[nH]1	–	–	–	–	–	–
C=C1C=CS(=O)(=O)N(C(CC(C)C)C(=O)OC)C1 (stereo not drawn)	·	·	?	11.2µM	–	–
Cc1cc(C)c2nc(C(F)(F)F)nc(NCCCN3CCOCC3)c2c1	–	–	–	–	–	–
COC(=O)c1sc(NC(=O)c2ccc(Cn3cc(Cl)cn3)o2)c(C#N)c1C	–	–	16µM	?	?	–
CC(=O)n1cc(N(C(=O)CCl)c2ccc(Cl)cc2)c2ccccc21	–	–	–	0.71µM	50µM	–
CC1=C(C(=O)Nc2ccccc2)C(c2ccco2)C(C#N)=C(SCC(=O)OC(C)C)N1 (stereo not drawn)	–	–	–	–	–	–
O=C1c2cccc3cccc(c23)C(=O)N1c1ccc(O)cc1	–	–	50.1µM	–	–	–
O=C(/C=C/c1cn(CC(O)CN2CCCCCC2)c2ccccc12)c1cccs1 (stereo not drawn)	–	–	–	–	–	–
CCCCC(=O)/C=C/n1c(=S)oc2ccccc21	–	–	–	2.24µM	12.6µM	–
